Experimental data as given in PubChem BioAssay.
Active and inactive are the calls of the source.

Key:
Albumin (Bos taurus) = Albumin (Bos taurus) (UniProt P02769); assay: compounds binding labelled BSA control protein – biochemical, small-molecule microarray, Alexa647 label, 635/667 nm fluorescence, artefact control for SMM control protein annotation, profiling panel (AID 1118); conditions: BSA-A647 binding, fluorescence 635 nm, higher = more signal;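 note: score merges 667 nm emission intensity and signal-to-noise per printed compound spot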
[1] = probe aXIP binding to arrayed compounds – biochemical, NeuroSMM set, 635/667 nm fluorescence, primary screen (AID 1119); conditions: small-molecule microarray, higher = more signal, called active from +8 up or from −8 down;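 note: probe is the protein aXip251-270 applied at 1 µg/mL to compound-printed slides; binding of probe to printed compounds measured as 667 nm fluorescence plus signal to noise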
[2] = probe aNOTCH3 binding on compound microarray – biochemical, small-molecule microarray, 635/667 nm fluorescence, primary screen (AID 1120); conditions: higher = more signal;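 note: probe is a biotin-tagged antibody raised against NOTCH3 rather than NOTCH3 protein; score merges spot fluorescence near 667 nm with spot signal to noise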
[3] = probe aNOTCH2 binding on compound microarray – biochemical, small-molecule microarray, 635/667 nm fluorescence, primary screen (AID 1121); conditions: higher = more signal;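 note: score merges feature fluorescence read at 667 nm with its signal to noise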
[4] = target: Carbonic anhydrase 2 (Homo sapiens) (UniProt P00918); assay: compounds binding carbonic anhydrase 2 – biochemical, small-molecule microarray, Alexa647-labelled CAII, profiling panel (AID 1122); conditions: CAII-A647 binding fluorescence, higher = more signal
[5] = COS7 lysate on small-molecule microarray, probe aHis, 635 nm (AID 1123); conditions: COS7 cell lysate, fluorescence, higher = more signal;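 note: z-score combines 667nm fluorescence intensity with signal-to-noise per printed compound spot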
[6] = probe aLAP1 signal on lysate-treated microarray – cell lysate, small-molecule microarray, COS7 lysate, primary screen (AID 1124); conditions: probe aLAP1, fluorescence, higher = more signal;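 note: lysate comes from COS7 cells expressing LAP1 and is applied at 0.3 µg/mL; score merges spot fluorescence near 667 nm with signal-to-noise over triplicate slides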
Sam68 (KHDRBS1) = assay: compounds binding KHDRBS1 protein – biochemical, small-molecule microarray, 635 nm fluorescence, primary screen (AID 1125); conditions: higher = more signal;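 note: score merges 667 nm channel intensity with signal to noise over triplicate slides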
[7] = test system: Chordin-like protein 2 (CHRDL2); assay: compounds binding chordin-like 2 – biochemical, small-molecule microarray, 635 nm fluorescence, primary screen (AID 1126); conditions: fluorescence 635 nm, higher = more signal;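 note: printed compound slides probed with Chrdl2 protein at 4 µg/mL for 1 h at 4 C; score merges 667 nm emission intensity with signal to noise over three replicate slides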
[8] = target: Concanavalin-A (Canavalia ensiformis) (UniProt P02866); assay: compounds binding concanavalin A lectin – biochemical, small-molecule microarray, Alexa647 label, 635 nm, artefact control for SMM control protein annotation, primary screen (AID 1127); conditions: ConA-A647 binding fluorescence, higher = more signal;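 note: z combines 667 nm emission intensity with signal-to-noise across three replicate slides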
[9] = compounds binding Alexa647 anti-His antibody – biochemical, small-molecule microarray, 635 nm fluorescence, artefact control for SMM control protein annotation, primary screen (AID 1128); conditions: higher = more signal;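 note: score merges feature fluorescence with signal-to-noise for each printed compound spot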
[10] = test system: Human papillomavirus type 1a E7 protein (residues 1-88); assay: HPV1a E7 small-molecule binders, primary screen, biochemical, small-molecule microarray, residues 1-88, 635 nm (AID 1129); conditions: small-molecule microarray binding, fluorescence 635 nm; higher = more signal
[11] = target: Focal adhesion kinase 1 (Homo sapiens) (UniProt Q05397); assay: PTK2 protein binding on printed compound slides – biochemical, small-molecule microarray, 635/667 nm fluorescence, BSA, DTT, primary screen (AID 1130); conditions: 635 nm fluorescence, higher = more signal;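 note: composite of spot emission at 667 nm and signal to noise over triplicate slides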
[12] = test system: Fibrinogen (Alexa647-labelled); assay: Alexa647-fibrinogen binding to printed small molecules – biochemical, small-molecule microarray, 635/667 nm fluorescence, artefact control for SMM control-protein annotation, profiling panel (AID 1131); conditions: fibrinogen-A647 binding fluorescence, higher = more signal;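 note: z-score merges 667 nm fluorescence with per-spot signal-to-noise over triplicate slides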
[13] = target: Follistatin (Homo sapiens) (UniProt P19883); assay: FST protein binding to printed compounds – biochemical, small-molecule microarray, 635/667 nm fluorescence, primary screen (AID 1132); conditions: 635 nm fluorescence, higher = more signal
[14] = target: Fibroblast growth factor 2 (Homo sapiens) (UniProt P09038); assay: basic fibroblast growth factor binding to printed compounds – biochemical, small-molecule microarray, 635/667 nm fluorescence, primary screen (AID 1133); conditions: FGF2, fluorescence 635/667, higher = more signal
[15] = JC-1 mitochondrial potential readout, lung cancer cells – cell-based, A549, JC-1 fluorescence, basal, 24 h, 100 nL, profiling panel (AID 1138); conditions: higher = more signal;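 note: A549 lung adenocarcinoma cells under basal conditions with no added stimulus; test concentration not given here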
Lefty1 = Lefty1 protein binding to printed compounds – biochemical, small-molecule microarray, 635/667 nm fluorescence, primary screen (AID 1139); conditions: fluorescence 635/667, higher = more signal
[16] = test system: wheat germ agglutinin (Triticum aestivum), Alexa647-labelled; assay: Alexa647-WGA lectin binding to printed small molecules – biochemical, small-molecule microarray, 635/667 nm fluorescence, artefact control for SMM control-protein annotation, profiling panel (AID 1140); conditions: WGA-A647 binding, 635 nm fluorescence, higher = more signal;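 note: score merges 667 nm feature emission with signal to noise over triplicate slides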
[17] = target: Luciferin 4-monooxygenase (Photinus pyralis) (UniProt P08659); assay: inhibition of purified Photinus pyralis luciferase – biochemical, luminescence, purified enzyme, 2006 set, primary screen (AID 1141); conditions: purified firefly luciferase, SteadyGlo luminescence, 30 min; higher = more signal, called active from +8 up or from −8 down;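 note: cell-free assay with purified firefly luciferase at 100 ng per well in PBS; test concentration not given here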
Luciferin 4-monooxygenase (Photinus pyralis), sequence (P08659 whole entry, looked up): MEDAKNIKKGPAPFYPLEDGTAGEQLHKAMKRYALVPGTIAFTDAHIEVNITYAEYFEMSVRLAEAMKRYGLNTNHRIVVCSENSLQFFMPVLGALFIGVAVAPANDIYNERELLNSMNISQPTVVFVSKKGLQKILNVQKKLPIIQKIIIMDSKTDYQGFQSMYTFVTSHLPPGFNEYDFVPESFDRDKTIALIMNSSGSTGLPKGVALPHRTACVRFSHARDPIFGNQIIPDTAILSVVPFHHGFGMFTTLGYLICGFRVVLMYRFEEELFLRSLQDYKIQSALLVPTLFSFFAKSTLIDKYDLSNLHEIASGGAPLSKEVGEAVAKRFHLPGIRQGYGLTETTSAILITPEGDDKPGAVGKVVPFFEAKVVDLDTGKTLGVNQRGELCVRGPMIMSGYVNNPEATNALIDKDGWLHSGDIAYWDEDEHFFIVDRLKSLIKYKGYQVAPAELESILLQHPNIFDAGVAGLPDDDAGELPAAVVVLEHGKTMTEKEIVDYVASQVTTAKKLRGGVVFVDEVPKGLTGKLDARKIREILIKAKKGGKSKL

Follistatin (Homo sapiens), sequence (P19883 whole entry, looked up): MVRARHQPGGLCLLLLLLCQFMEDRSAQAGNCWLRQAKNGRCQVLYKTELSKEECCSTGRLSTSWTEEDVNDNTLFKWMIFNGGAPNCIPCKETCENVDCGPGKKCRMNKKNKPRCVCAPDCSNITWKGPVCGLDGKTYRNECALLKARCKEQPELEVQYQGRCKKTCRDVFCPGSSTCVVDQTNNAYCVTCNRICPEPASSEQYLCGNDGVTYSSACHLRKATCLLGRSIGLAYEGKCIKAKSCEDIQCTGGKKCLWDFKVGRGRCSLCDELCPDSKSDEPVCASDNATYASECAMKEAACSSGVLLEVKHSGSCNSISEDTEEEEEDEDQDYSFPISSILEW
Fibroblast growth factor 2 (Homo sapiens), sequence (P09038 whole entry, looked up): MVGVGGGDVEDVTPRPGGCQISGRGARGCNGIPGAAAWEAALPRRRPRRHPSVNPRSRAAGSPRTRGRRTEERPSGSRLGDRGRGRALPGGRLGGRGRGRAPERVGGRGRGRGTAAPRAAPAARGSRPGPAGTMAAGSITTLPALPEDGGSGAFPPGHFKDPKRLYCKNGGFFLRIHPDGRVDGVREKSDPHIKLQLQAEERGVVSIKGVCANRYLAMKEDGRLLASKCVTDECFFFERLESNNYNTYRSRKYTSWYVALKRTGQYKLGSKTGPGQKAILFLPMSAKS
Focal adhesion kinase 1 (Homo sapiens), sequence (Q05397 whole entry, looked up): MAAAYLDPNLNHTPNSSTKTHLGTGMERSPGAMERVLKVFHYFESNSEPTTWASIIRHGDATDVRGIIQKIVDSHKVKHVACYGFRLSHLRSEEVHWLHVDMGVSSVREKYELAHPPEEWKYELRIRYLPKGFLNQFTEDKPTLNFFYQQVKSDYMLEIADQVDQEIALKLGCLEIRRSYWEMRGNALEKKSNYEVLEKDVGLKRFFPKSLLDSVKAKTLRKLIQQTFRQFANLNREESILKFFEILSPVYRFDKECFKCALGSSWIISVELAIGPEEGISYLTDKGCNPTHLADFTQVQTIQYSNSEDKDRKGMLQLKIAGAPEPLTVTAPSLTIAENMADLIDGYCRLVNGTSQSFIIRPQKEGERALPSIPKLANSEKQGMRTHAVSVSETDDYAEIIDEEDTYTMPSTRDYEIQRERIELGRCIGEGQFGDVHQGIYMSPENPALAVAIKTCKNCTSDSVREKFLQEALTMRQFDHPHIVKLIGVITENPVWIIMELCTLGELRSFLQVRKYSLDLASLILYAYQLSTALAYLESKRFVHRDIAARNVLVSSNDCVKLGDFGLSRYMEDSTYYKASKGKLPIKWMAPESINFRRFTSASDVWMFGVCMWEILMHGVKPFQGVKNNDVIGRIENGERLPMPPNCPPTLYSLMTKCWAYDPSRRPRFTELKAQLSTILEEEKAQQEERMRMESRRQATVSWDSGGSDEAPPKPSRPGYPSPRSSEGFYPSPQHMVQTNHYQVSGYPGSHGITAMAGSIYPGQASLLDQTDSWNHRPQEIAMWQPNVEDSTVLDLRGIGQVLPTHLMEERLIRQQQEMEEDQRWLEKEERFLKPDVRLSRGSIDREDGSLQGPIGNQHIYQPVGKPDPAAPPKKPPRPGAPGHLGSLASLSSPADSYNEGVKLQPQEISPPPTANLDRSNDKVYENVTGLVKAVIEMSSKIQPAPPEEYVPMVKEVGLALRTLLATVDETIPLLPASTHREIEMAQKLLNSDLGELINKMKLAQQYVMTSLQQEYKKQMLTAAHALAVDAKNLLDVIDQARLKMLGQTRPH
Albumin (Bos taurus), sequence (P02769 whole entry, looked up): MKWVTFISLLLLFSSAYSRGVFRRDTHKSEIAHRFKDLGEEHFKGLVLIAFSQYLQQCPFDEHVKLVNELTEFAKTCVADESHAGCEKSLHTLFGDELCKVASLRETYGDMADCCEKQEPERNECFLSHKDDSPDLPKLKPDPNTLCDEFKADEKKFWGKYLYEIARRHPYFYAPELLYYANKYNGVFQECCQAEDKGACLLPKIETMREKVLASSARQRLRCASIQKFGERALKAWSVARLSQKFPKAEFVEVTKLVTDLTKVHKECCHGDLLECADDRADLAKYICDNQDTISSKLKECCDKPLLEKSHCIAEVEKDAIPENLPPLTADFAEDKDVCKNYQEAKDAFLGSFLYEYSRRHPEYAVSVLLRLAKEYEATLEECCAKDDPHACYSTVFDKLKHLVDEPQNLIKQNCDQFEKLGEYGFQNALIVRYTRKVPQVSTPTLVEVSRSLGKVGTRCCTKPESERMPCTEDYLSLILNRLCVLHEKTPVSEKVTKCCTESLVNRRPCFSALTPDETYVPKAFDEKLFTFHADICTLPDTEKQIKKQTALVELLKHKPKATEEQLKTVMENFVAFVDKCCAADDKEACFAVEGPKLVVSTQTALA
Concanavalin-A (Canavalia ensiformis), sequence (P02866 whole entry, looked up): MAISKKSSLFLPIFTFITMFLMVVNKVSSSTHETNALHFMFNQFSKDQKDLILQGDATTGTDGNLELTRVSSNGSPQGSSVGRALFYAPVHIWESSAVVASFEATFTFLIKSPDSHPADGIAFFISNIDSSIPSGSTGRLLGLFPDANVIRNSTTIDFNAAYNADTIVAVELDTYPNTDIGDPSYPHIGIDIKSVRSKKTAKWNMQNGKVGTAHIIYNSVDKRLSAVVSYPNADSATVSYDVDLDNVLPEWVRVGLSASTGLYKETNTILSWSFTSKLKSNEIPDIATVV

| SMILES | composite z-score (Albumin (Bos taurus)) | composite Z-score [1] | composite z-score [2] | composite z-score [3] | composite z-score [4] | composite z-score [5] | composite z-score [6] | composite z-score (Sam68 (KHDRBS1)) | composite z-score [7] | composite z-score [8] | composite z-score [9] | composite z-score [10] | composite z-score [11] | composite z-score [12] | composite z-score [13] | composite z-score [14] | z-score [15] | composite z-score (Lefty1) | composite z-score [16] | z-score [17] |
| --- | --- | --- | --- | --- | --- | --- | --- | --- | --- | --- | --- | --- | --- | --- | --- | --- | --- | --- | --- | --- |
| N#Cc1ccc(C(O)C2C=CC3C(=O)NC(=O)C3N2Nc2ccc(Cl)cc2Cl)cc1 (stereo not given) | 0.956 | 0.868 (inactive) | 0.112 | 0.132 | 0.651 | 2.94 | 1.48 | -0.0258 | -0.581 | 0.489 | 0.299 | 0.534 | 0.352 | 0.732 | -0.0644 | -0.164 | 1.28 | -0.781 | 1.08 | 0.293 (inactive) |
| COC(=O)C(CC#Cc1ccc2c(c1)[C@]1(C(=O)N2)[C@H](C(=O)NC[C@H](O)c2ccccc2)[C@H]2C(=O)O[C@H](c3ccccc3)[C@H](c3ccccc3)N2[C@@H]1c1ccccc1OCCO)C(=O)OC | -0.119 | -0.154 (inactive) | 0.0779 | -0.115 | 0.376 | 2.14 | 0.298 | 1.25 | 0.557 | 1.01 | 2.68 | 1.23 | 0.289 | 0.478 | 1.25 | 1.56 | -0.693 | 0.221 | 1.09 | 0.742 (inactive) |
| CCOC(=O)C[C@H]1[C@H](OC(=O)Cc2ccc3c(c2)OCO3)[C@@H](NC(=O)c2ccc3ccccc3n2)c2cc(OCCCO)ccc2N1C(=O)Cc1ccc(OC)cc1 | 0.635 | 0.378 (inactive) | 0.169 | -0.0286 | 0.276 | 0.654 | 0.0887 | 0.91 | -0.17 | 0.774 | 0.337 | 0.672 | -0.307 | 0.557 | 0.72 | 0.394 | 1.26 | 0.577 | 0.391 | -0.628 (inactive) |
| Cc1ccccc1C(O)C1C=CC2C(=O)N(c3ccccc3)C(=O)C2N1Nc1ccccc1 (stereo not given) | 0.944 | 0.738 (inactive) | 0.312 | -0.0485 | 0.781 | 2.94 | 0.0139 | 1.29 | -0.147 | 1.14 | 1.53 | 1.25 | 0.969 | 1.03 | 1.3 | 0.0635 | -0.128 | 0.55 | 1.33 | -0.818 (inactive) |
| [N-]=[N+]=NCc1ccccc1[C@@H]1OC(c2ccc(OCCCO)cc2)=N[C@]1(Cc1ccccc1N=[N+]=[N-])C(=O)NCC(O)CO (stereo not given in full) | 0.98 | 0.71 (inactive) | 0.409 | 0.252 | 0.614 | 3.16 | 0.695 | 1.32 | -0.703 | 1.11 | 2.76 | 1.2 | 0.955 | 0.911 | 1.05 | 1.26 | 0.637 | -0.459 | 1.22 | -2.1 (inactive) |
| COc1ccc(C(=O)Nc2ccc(CN3C(=O)[C@@]4(O[C@@H](CCn5cc(CCO)nn5)[C@H]([Si](C)(C)c5ccc(OC)cc5)[C@H]4C)c4ccccc43)cc2)cc1 | 0.264 | 0.32 (inactive) | 0.0276 | -0.0895 | 0.348 | 0.822 | 0.116 | 1.32 | 0.919 | 1.09 | 1.17 | 1.17 | 0.749 | 0.874 | 1.35 | 1.21 | -0.326 | 1.1 | 0.522 | -0.162 (inactive) |
| CN(C)c1ccc(C(O)C2C=CC3C(=O)N(Cc4ccccc4)C(=O)C3N2n2cnnc2)cc1 (stereo not given) | -0.184 | 0.111 (inactive) | -0.0023 | -0.0993 | 0.244 | 0.0348 | -0.0894 | -0.671 | 0.245 | -0.46 | 0.108 | 0.115 | -0.535 | 0.32 | 0.225 | 0.239 | -0.269 | -0.231 | 0.0743 | -1.66 (inactive) |
| COc1cc(CO)cc(I)c1O[C@H]1C=C(C(=O)NCCO)C[C@@H]2O[C@H]12 | -0.39 | 1.49 (inactive) | -0.0311 | -0.0596 | 0.465 | 1.07 | 0.0543 | 1.3 | 1.36 | 1.01 | 0.426 | 1.22 | 0.572 | 0.4 | 1.52 | 2.13 | -0.976 | 1.37 | 0.308 | 0.847 (inactive) |
| CC(C)=CCCC=C(C)C(O)C1C=CC2C(=O)N(c3ccccc3)C(=O)C2N1Nc1ccc(C#N)cc1 (stereo not given) | 0.976 | -0.213 (inactive) | 0.518 | -0.157 | 0.596 | 2.34 | 1.54 | 1.03 | 0.173 | 1.11 | 1 | 1.21 | 0.901 | 0.972 | 1.31 | 0.333 | -0.902 | 0.507 | 1.06 | -1.32 (inactive) |
| COC(=O)[C@@]1(Cc2ccc(F)cc2)[C@H]2c3cc(C(=O)N(C)C)n(CCc4ccc(O)c(O)c4)c3C[C@H]2CN1C(=O)c1ccccc1 | 0.508 | 0.964 (inactive) | 0.0807 | 0.256 | 0.863 | 3.26 | 0.541 | 0.0409 | -0.938 | 0.227 | -0.0012 | 1.18 | 0.512 | 0.823 | -0.123 | -0.72 | 0.987 | -0.08 | 0.528 | 0.569 (inactive) |
